The list is not random: actives were taken first. Their share in the collection is about 8%.
Marburg entry inh: Marburg virus entry inhibition. Marburg virus pseudotyped entry inhibition, cell reporter. Potency, µM (titrated, usually from 37.8 µM), for the others: at the top dose activity change, negative = inhibition, actives largely listed as inhibitors. 1.8% of 300,000 active. AID 540276; calls by dose curve; tested in HEK293 cells; further: potency means the concentration at half of the fitted maximal effect; on the % scale 0 is the no-effect control and ±100 the full control effect
LASV entry inh: inhibitors of Lassa virus binding or cell entry; Lassa virus pseudotype entry inhibition, cell reporter; Potency, µM (highest dose often 37.9 µM), inactives show at the top dose activity change, negative = inhibition, most hits filed as inhibitors; 1.2% of 300,000 active; AID 540256; calls by dose curve; tested in HEK293 cells; further: potency means the concentration at half of the fitted maximal effect; on the % scale 0 is the no-effect control and ±100 the full control effect; nearly all actives have a fitted effect of over 50% in size
SARS PLP yeast: inhibitors of SARS-CoV papain-like protease in yeast; S. cerevisiae expressing SARS-CoV PLpro, growth rescue; Potency, µM (series often up to 32.9 µM), for the others: at the highest dose activity, positive = growth rescue, most hits filed as activators; 0.19% of 330,000 active; AID 485353; calls by dose curve; further: potency means the concentration at half of the fitted maximal effect; 0% is about no effect; nearly all actives have a fitted effect of over 55% in size
FMDV inh: foot and mouth disease virus antiviral activity; FMDV antiviral cell-based qHTS; Potency, µM (highest dose often 57.9 µM), inactives show at the highest dose activity change, negative = inhibition, usual class: inhibitors; 1.2% of 410,000 active; calls by dose curve; tested in HEK293T cells; further: read-out not given here; potency means the concentration at half of the fitted maximal effect; on the % scale 0 is the no-effect control and ±100 the full control effect; nearly all actives have a fitted effect of over 45% in size
HCV inhibitor: inhibitors of hepatitis C virus infection | Potency, µM (doses to about 41.8 µM), without a hit: at the highest dose activity change, negative = inhibition, most hits filed as inhibitors | Huh7.5.1 HCVcc-Cre infection, luciferase reporter, 44 h | AID 651820 | 3.4% of 340,000 active; active means well fitted inhibition curve with a large enough effect; inconclusive means small, poorly fitted or top-dose-only effect, or another doubt; inactive means no such curve, though single readings can be large or run the other way; further: potency means the concentration at half of the fitted maximal effect; on the % scale 0 is the no-effect control and ±100 the full control effect
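Compounds are dispensed onto cells plated 4 h earlier at 1,000 per well, with HCVcc-Cre virus (about 0.5 moi) added next. Following 44 h of culture, luminescent signal is measured for 15 sec after 15 min with substrate at room temperature.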
HCMV inh: inhibitors of human cytomegalovirus. HFF cells, HCMV-luciferase reporter, 72 h; hits give low values. activity change, negative = inhibition, % at 57.5 µM. 4.5% of 410,000 active. AID 1259415; in the data active means activity change below about -60%; inconclusive means no clear call, values can overlap the other calls; inactive means above about -39%; further: on the % scale 0 is the no-effect control and ±100 the full control effect
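After 16 h attachment at 37C, HFF cells received test compound and HCMV-luciferase (1 PFU/cell); reporter luminescence read 72 h later, data normalized against buffer-only and known inhibitor Salinomycin.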
Starred values were filed as active, the others as inactive; ? = inconclusive; nt = no result shown; + = active, no number; ! = repeats disagree; [ ] = remark or other dose.

SMILES | Marburg entry inh | LASV entry inh | SARS PLP yeast | FMDV inh | HCV inhibitor | HCMV inh
COc1ccc(/C=N/NC(=O)c2ccc(NC(C)=O)cc2)cc1COc1ccc(F)cc1F | nt | nt | -6% | ? | -16% | -24
CC(Oc1ccc2c(-c3ccccc3)cc(=O)oc2c1)C(=O)NCC(O)c1ccccc1 (stereo not given) | nt | nt | -6% | -24% | 8.9µM* | 10
O=C(CCN1C(=O)/C(=C\c2ccccc2)SC1=S)N1CCOCC1 | -16%[46.1 µM] | -11% | 4% | 0% | -6% | -11
COc1ccc(NC(=O)c2ccc3c(c2)c(C)c(C)n3Cc2ccc(F)cc2)c(OC)c1 | nt | 12%[46.1 µM] | nt | -12% | nt | +
O=[N+]([O-])c1ccc(/C=C/c2ccc3ccccc3n2)cc1 | ? | 2µM* | -4% | -65% | -7% | ?
COc1ccc(NC(=O)Cc2ccccc2)cn1 | 6%[46.1 µM] | ? | 1% | 14% | 16% | -30
COc1ccc(Nc2sc(C(=O)c3ccc(Cl)cc3)c(N)c2C(=O)Nc2ccccc2OC)cc1 | ? | -28% | -5% | -24% | ? | ?
CCN(CC)CCNC(=O)c1ccc(NC(=O)c2ccc(Cl)c(S(=O)(=O)N3CCCCCC3)c2)cc1 | ? | 10% | 0% | -29% | 14µM* | -60*
Cc1ccc(NS(=O)(=O)c2ccc(N3C(=O)CCC3=O)cc2)cc1 | 1% | 1% | 5% | 9% | 22% | -84*
O=C(CSc1nc2c(sc3ccccc32)c(=O)n1CCCN1CCCC1)NCc1ccccc1 | ? | ? | -1% | 14% | ? | -19
O=C(COc1ccccc1)N1c2ccccc2Sc2ccccc21 | ? | 4% | 9% | -17% | ? | -39
O=C(c1cc(COc2ccc(F)cc2Cl)on1)N1CCCCCC1 | nt | nt | ? | 42% | ? | 70
COc1ccc(NC(=O)C2Cc3c(-c4cccc(C(C)=O)c4)ccnc3O2)cc1OC (stereo not given) | nt | nt | nt | 8.9µM* | nt | -92*
Cc1cc(C)cc(C(=O)Nc2ccc(-c3nc4ncccc4o3)cc2)c1 | -5%[46.1 µM] | -10%[46.1 µM] | nt | 0% | nt | ?
CCOC(=O)c1cc(C)sc1NC(=O)CSc1nccn1C | 28% | -12% | -5% | 0% | 13µM* | ?
COc1ccc(NC(=O)C2Cc3c(-c4ccccc4)ccnc3O2)cc1OC (stereo not given) | nt | nt | nt | 35µM* | nt | nt
CN(CC(=O)Nc1nc2ccccc2s1)S(=O)(=O)c1ccc(Br)cc1 | -12% | -14%[14.3 µM] | 4% | 35µM* | ? | 1
COC(=O)c1nn(-c2ccccc2)c2nnc(Cc3ccc(C)cc3)c(=O)n12 | ? | 3% | -1% | -1% | -6% | -108*
CCOC(=O)c1cc(C)n(CC2CCC(C(=O)Nc3cccc(C)c3)CC2)c1C (stereo not given) | nt | -5%[46.1 µM] | nt | -14% | nt | -38
CCNc1nc(NCC)nc(N/N=C/c2ccc([N+](=O)[O-])o2)n1 | ? | -17% | 15% | -19% | -28% | ?
O=C1C(=O)N(CCN2CCOCC2)[C@@H](c2ccccn2)/C1=C(\O)c1ccccc1 | 23% | nt | nt | nt | nt | nt
O=C(Oc1ccccc1F)c1nc(SCc2ccc(F)cc2)ncc1Cl | -13%[46.1 µM] | 24%[46.1 µM] | nt | -18% | nt | -34
Cc1cccc(N2CCN(C(=O)CSc3nc4ccccc4nc3N3CC(C)OC(C)C3)CC2)c1C (stereo not given) | ? | ? | 0% | ? | 6.3µM* | -5
COc1cc(NC(=O)CN(C)S(=O)(=O)c2ccc3[nH]c4c(c3c2)CCCC4)cc(OC)c1OC | nt | -17%[46.1 µM] | nt | ? | nt | -4
CC/C(=N/O)C(=O)c1ccc(Br)cc1 | 1%[46.1 µM] | 8.9µM* | -25% | 6% | 6% | 0
Cc1ccc(C2(c3ccccc3)NC(=O)N(CC(=O)NC3(C#N)CCCC3)C2=O)cc1C (stereo not given) | nt | nt | 2% | -19% | -10% | -92*
O=C(/C=C/c1cccc([N+](=O)[O-])c1)Nc1ccccc1N1CCOCC1 | 3% | -18% | 6% | ? | -27% | -61*
CCN(CC)C(=O)c1sc2nc(-c3cccs3)cc(-c3ccc(Cl)cc3)c2c1N | ? | 22% | 2% | -15% | ? | -33
Cc1cc(C(=O)COc2cccnc2[N+](=O)[O-])c(C)n1-c1ccccc1F | nt | nt | 0% | -7% | -27% | -97*
CCn1c(SCC(=O)Nc2nc(-c3ccc(C)cc3)cs2)nnc1-c1ccccc1O | ? | ? | -12% | 16µM* | 6.3µM* | -70*
